The list is not random: actives were taken first. Their share in the collection is about 7.1%.
MCF10A rerep – DNA re-replication induction in MCF 10a cells | MCF 10A DNA re-replication, Hoechst nuclear intensity, 48 h | Potency, µM (top dose mostly 46.1 µM), inactives show at the highest dose activity, positive = re-replication, hits mostly activators | actives 2.9% (n = 350,000) | AID 624296; note: potency is the fitted concentration of half-maximal effect; % of control where 0% means no effect; nearly all actives have a fitted effect of over 50% in size
ATXN2 expr inh – inhibitors of ATXN2 expression. HEK-293 ATXN2-luciferase reporter, luminescence, 24 h. Potency, µM (series often up to 57 µM), without a hit: at the top dose activity change, negative = inhibition, most hits filed as inhibitors. actives 0.72% (n = 360,000); note: potency is the fitted concentration of half-maximal effect; % is set by controls: 0 for no effect and ±100 for the full control effect; nearly all actives have a fitted effect of over 55% in size
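qHTS (up to 57 uM final) was run with 24 h compound exposure of reporter cells at 37 °C. Each well was multiplexed: SteadyGlo luminescence measured ATXN2-luciferase expression after a fluorogenic Gly-Phe-AFC viability readout (25 uM final).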
SW480 rereplic – induces DNA re-replication in SW480 colon adenocarcinoma cells | Potency, µM (doses to about 46.1 µM), for the others: at the highest dose re-replication activation, hits mostly activators | actives 1.8% (n = 340,000) | SW480 DNA re-replication, Hoechst DNA content imaging, 48 h; note: potency is the fitted concentration of half-maximal effect; % of control where 0% means no effect; nearly all actives have a fitted effect of over 55% in size
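Image-based read-out: total Hoechst fluorescence of nuclei (405 nm excitation, 500-530 nm emission), with hits raising the fraction of high-intensity nuclei. SW480 colon cells incubated 48 hr with compounds at 37 C.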
IL-1B inflam inh – inhibitors of inflammasome signaling (IL-1 beta secretion). THP-1 LPS/ATP IL-1B secretion, AlphaLISA, 16 h; hits give low values. activity change, % at 57.5 µM. actives 4.7% (n = 360,000). AID 743279; in the data active = activity change below about -50%; inconclusive = mostly about -30% to -49%; note: % is set by controls: 0 for no effect and ±100 for the full control effect
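Secreted IL-1B measured by AlphaLISA bead assay after 16 h compound exposure of THP-1 cells; compounds (final up to 57.5 uM) added 1 h before LPS (250 ng/mL) and ATP (1.25 mM) stimulation; lower signal means less secretion.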
ATXN viability – reduces viability in counter-screen for ATXN expression inhibitors. AID 651635. Potency, µM (titrated, usually from 56.7 µM), usual class: cytotoxic. S2 cells (HEK-293 line with an ATXN2-luciferase reporter) viability, CellTiter-Fluor protease fluorescence, 24 h. actives 0.49% (n = 400,000); note: potency is the fitted concentration of half-maximal effect; nearly all actives have a fitted effect of over 40% in size
PINK1 expr mod – PINK1 expression modulation; PINK1 immunofluorescence, high-content cytometry, 24 h; Potency, µM (doses to about 76.6 µM), for the others: at the highest dose activation (PINK1 increase), usual class: activators; actives 0.2% (n = 410,000); AID 624263; active = well fitted activation curve with a large enough effect; inconclusive = small, poorly fitted or top-dose-only effect; cell line not stated here; note: potency is the fitted concentration of half-maximal effect; % of control where 0% means no effect; nearly all actives have a fitted effect of over 65% in size
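Stable cell line, 250 cells/well, 12 h attachment; compounds pinned at 5 concentrations, 24 h; CCCP control. Fixed with nuclear dye, primary antibodies 12 h at 10 degrees C, secondary plus cell stain; laser-scanning cytometer read.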
The depositor's hits bear a star; i = inactive; ? = inconclusive; . = not tested or not shown; ! = a repeat was not active; [ ] = dose if it differs, or a comment. Unless noted, calls come from the whole dose curve; as a rule, active = well fitted curve in the direction sought with a large enough effect; inconclusive = small, poorly fitted or top-dose-only effect, or another doubt; inactive = no such curve, though single readings can be large; an effect the other way counts as inactive or inconclusive.

SMILES	MCF10A rerep	ATXN2 expr inh	SW480 rereplic	IL-1B inflam inh	ATXN viability	PINK1 expr mod
CCOC(=O)C1=C(CSc2nc3c(cc2C#N)CN(C)CC3)OC(N)=C(C#N)C1c1ccncc1 (centres undefined)	?	0.1%	?	23.2	i	1.1%
CCOc1ccc(OCCSc2nc3ccccc3[nH]2)cc1	-9.7%	-1.7%	1.6%	?	i	.
CCCCCOC(=O)Nc1ccc(S(=O)(=O)Nc2cccc([N+](=O)[O-])c2)cc1	?	-14.5%	-0.1%	-88.5*	i	6.9%
CC(C)c1ccc(NC(=O)c2ccc(-c3ccnn3C)c3ccoc23)cc1	.	?	.	15.3	?	1.0%
C=CCNC(=O)/C(C#N)=C/c1ccc(C(=O)O)cc1	?	-1.3%	1.7%	7.8	i	2.7%
NS(=O)(=O)c1ccc(N2N=C(c3ccccc3)CC2c2ccccc2)cc1 (centres undefined)	8.2µM*	-25.2%	13µM*	-52.1*	i	-3.6%
O=C(C1CCCN(S(=O)(=O)c2cccc3nonc23)C1)N1CCN(c2cccc(Cl)c2)CC1 (centres undefined)	?	?	16.3%	-52.5*	?	0.5%
CCOc1ccc(CNC(=O)Cc2ccc(NC(=O)N3CCSc4ncccc43)cc2)cc1	.	.	.	.	.	-0.4%
CC(C)c1cc(NC(=O)c2ccccc2)cc(C(C)C)c1O	7.6%	-16.2%	-4.7%	-56.9*	i	8.8%
Cn1ncc(Oc2ccc([N+](=O)[O-])cc2)c(Cl)c1=O	?	-5.4%	?	.	.	0.5%
Cc1cc(Cl)ccc1OCC(=O)N(Cc1ccco1)Cc1ccccc1F	.	.	.	.	.	2.2%
COc1cc2sc3cc(NCc4ccc5c(c4)OCO5)ccc3c(=O)c2cc1OC	21.7%	9.5%	?	-22.1	i	2.8%
CN(C)c1oc(/C=C/c2cccs2)nc1S(=O)(=O)c1ccccc1	18.4µM*	0.6%	23.1µM*	-10.5	i	0.4%
COC(=O)C1=C(C)N(Cc2ccc(OC)cc2)C(=O)/C1=C\c1ccco1	13.0%	-4.7%	0.1%	18.8	i	3.5%
O=C(Nc1ccc(N2CCN(C(=O)c3ccccc3)CC2)cc1)c1ccc2c(c1)OCCO2	?	?	4.1%	-94.4*	?	3.3%
COc1ccc(Cn2nnnc2C(c2ccccc2)N2CCN(c3ccccc3)CC2)cc1 (centres undefined)	.	.	.	.	.	0.2%
Cn1cccc1/C=C1/SC(=S)N(CC(=O)O)C1=O	-13.8%	5.4%	2.2%	-19.2	?	-4.5%
COc1ccc(Oc2nc(SC)nc3ccsc23)cc1	?	-14.0%	?	11.9	i	5.2%
Cc1ccc(N=C2NC(=O)/C(=C\c3ccsc3)S2)c(C)c1	18.4µM*	6.2%	2.9%	0.3	i	10.3%
O=C(Cn1ncc2c1-c1ccccc1OC2)N1CCN(c2ccccc2)CC1	.	-6.5%	.	.	i	0.1%
COc1cccc(C(NC(C)=O)c2nc(-c3cccc(C#N)c3)cs2)c1 (centres undefined)	.	-0.5%	.	-73.6*	i	1.6%
O=C1/C(=C/c2ccc(N3CCCC3)cc2)NC(=S)N1C1CC1	-5.3%	16.1%	-2.9%	-77.1*	i	?
Cc1ccc(C)c(NC(=O)C2CCCN2S(=O)(=O)c2ccc3c(c2)CCCC(=O)N3)c1 (centres undefined)	.	3.9%	.	.	i	1.3%
CCOc1cc(N2CCOCC2)c(OCC)cc1NS(=O)(=O)c1ccc(Cl)s1	6.31µM*	-12.0%	18.4µM*	36.9	?	4.8%
COc1ccc(NC(=O)C(=O)NCC2CCCN2S(=O)(=O)c2cc(C)ccc2C)cc1 (centres undefined)	?	-17.8%	16.4µM*	-3.2	?	1.9%
SMILES	MCF10A rerep	ATXN2 expr inh	SW480 rereplic	IL-1B inflam inh	ATXN viability	PINK1 expr mod
CC(=O)c1sc(Nc2nc3cc4c(cc3s2)OCO4)nc1C	18.4µM*	25.0%	20.6µM*	35.7	.	10.5%
COCCn1c(N)c(C(=O)Nc2sc3c(c2C(=O)OC)CCCC3)c2nc3ccccc3nc21	0.8%	4.6%	1.4%	-0.4	i	0.2%
NC(=O)N/N=C/c1ccc(-c2cccc(C(F)(F)F)c2)o1	4.61µM*	11.8%	-11.8%	-6.3	i	6.5%
O=C(OCC(O)CO)c1ccccc1Nc1ccnc2cc(Cl)ccc12 (centres undefined)	-40.0%	-10.7%	-59.6%	-82.8*	i	0.2%
CC(C)c1ccc(CN2CCC3(CCC(CNC(=O)c4ccn(C)n4)O3)CC2)cc1 (centres undefined)	.	.	.	.	i	-0.4%
COc1ccc(CCNC(=O)c2c[nH]n3c(=O)c(Cc4ccccc4Cl)c(C)nc23)cc1OC	.	.	.	.	.	0.7%
CNC(=O)[C@@H]1C[C@H](Sc2nc3ccccc3[nH]2)CN1Cc1cccc(C(F)(F)F)c1	.	.	.	.	i	0.5%
CO[C@@]12[C@@H]3N[C@@H]3CN1C1=C(C(=O)C(N)=C(C)C1=O)[C@@H]2COC(N)=O	?	1.26µM*	?	21.5	?	-2.0%
CCOC(=O)c1[nH]c(C)c(C(=O)Nc2cc(Cl)ccc2C)c1C	?	-2.2%	0.82µM*	49.0	?	?
Cc1cnc(-n2ncc(C(=O)N[C@H]3CCCCNC3=O)c2C2CC2)nc1-c1cccs1	.	.	.	.	i	1.0%
COc1ccc(OCC(O)CNC(C)c2ccccc2)cc1 (centres undefined)	-3.9%	.	0.1%	-12.4	i	-0.3%
O=c1c(Cl)c(N/N=C/c2ccc(Br)cc2)cnn1-c1ccccc1	7.08µM*	?	?	-13.8	?	1.3%
COc1ccccc1C#CC1=CC(=O)C[C@H](c2ccc(F)cc2)C1	.	-20.2%	.	-57.7*	i	2.5%
COC(=O)c1sc2cccc(F)c2c1S(=O)(=O)N1CCN(c2ccc(F)cc2)CC1	.	6.8%	.	.	i	1.9%
CSc1oc(-c2cccs2)nc1S(=O)(=O)c1ccccc1	-1.4%	6.6%	-0.4%	14.6	i	1.8%
COc1cccc(C(NC(C)=O)c2nc(-c3ccc(OC)nc3)cs2)c1 (centres undefined)	.	9.3%	.	-73.5*	i	8.2%
O=C(Nc1cccc(F)c1)N1CC=C(n2c(=O)[nH]c3ccccc32)CC1	-0.1%	-16.3%	-6.6%	-59.4*	?	-1.4%
CCOC(=O)c1nc2cc3n(c(C)c-2c1C)C(C)C(C)=C3C (centres undefined)	7.6%	-20.9%	-4.0%	-61.7*	i	1.1%
CCc1ccc(NCc2cc3ccc(OC)cc3n(CC(=O)Nc3ccc(F)cc3F)c2=O)cc1	.	8.9%	.	.	i	?
CC(=O)Nc1ccc(N(C(=O)c2ccco2)C(C(=O)NC2CCCCC2)c2ccccc2)cc1 (centres undefined)	-2.1%	22.4%	-13.1%	-53.1*	i	4.7%
